# According to paper PMC5540273 (PLoS ONE, 2017):
# Assays:
# Details in all cases: concentration: 1 μM, replicates: in singlicate; n = 1
# [1] = test system: T1, RSK2(Kin.Dom.2-C-terminal)
# T1 construct: gene RPS6KA3
# [2] = test system: T2, RSK3(Kin.Dom.1-N-terminal)
# T2 construct: gene RPS6KA2
# [3] = test system: T3, RSK3(Kin.Dom.2-C-terminal)
# T3 construct: gene RPS6KA2
# [4] = test system: T4, RSK4(Kin.Dom.1-N-terminal)
# T4 construct: gene RPS6KA6
# [5] = test system: T5, RSK4(Kin.Dom.2-C-terminal)
# T5 construct: gene RPS6KA6
# S6K1 = test system: S6K1
# SBK1 = test system: SBK1
# SGK2 = test system: SGK2
# SGK3 = test system: SGK3
# SGK = test system: SGK
# SIK2 = test system: SIK2
# SIK = test system: SIK
# SLK = test system: SLK
# SNARK = test system: T6, SNARK
# T6 construct: gene NUAK2
# SNRK = test system: SNRK
# SRC = test system: SRC
# SRMS = test system: SRMS
# SRPK1 = test system: SRPK1
# SRPK2 = test system: SRPK2
# SRPK3 = test system: SRPK3
# 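Also: KINOMEscan kinase panel screen.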
smiles,measurement,setting,value
CS(=O)(=O)c1ccc(-c2nc3n(c2-c2ccncc2)CCC3)cc1 [SKF-105942],%Inh,[1],5%
same,%Inh,[2],15%
same,%Inh,[3],0%
same,%Inh,[4],0%
same,%Inh,[5],9%
same,%Inh,S6K1,17%
same,%Inh,SBK1,5%
same,%Inh,SGK2,0%
same,%Inh,SGK3,10%
same,%Inh,SGK,0%
same,%Inh,SIK2,0%
same,%Inh,SIK,1%
same,%Inh,SLK,0%
same,%Inh,SNARK,0%
same,%Inh,SNRK,14%
same,%Inh,SRC,0%
same,%Inh,SRMS,0%
same,%Inh,SRPK1,0%
same,%Inh,SRPK2,0%
same,%Inh,SRPK3,22%
Cc1cccc(-c2nc(Nc3ccncc3)c3ccccc3n2)n1 [GW855857],%Inh,[1],50%
same,%Inh,[2],0%
same,%Inh,[3],0%
same,%Inh,[4],0%
same,%Inh,[5],9%
same,%Inh,S6K1,0%
same,%Inh,SBK1,0%
same,%Inh,SGK2,0%
same,%Inh,SGK3,0%
same,%Inh,SGK,0%
same,%Inh,SIK2,0%
same,%Inh,SIK,4%
same,%Inh,SLK,18%
same,%Inh,SNARK,0%
same,%Inh,SNRK,0%
same,%Inh,SRC,20%
same,%Inh,SRMS,0%
same,%Inh,SRPK1,0%
same,%Inh,SRPK2,54%
same,%Inh,SRPK3,15%
CC(=O)Nc1nc2cnc(Nc3cc(NC(=O)c4cccc(CCC#N)c4)ccc3C)nc2s1,%Inh,[1],6%
same,%Inh,[2],0%
same,%Inh,[3],1%
same,%Inh,[4],24%
same,%Inh,[5],0%
same,%Inh,S6K1,3%
same,%Inh,SBK1,0%
same,%Inh,SGK2,0%
same,%Inh,SGK3,7%
same,%Inh,SGK,0%
same,%Inh,SIK2,0%
same,%Inh,SIK,16%
same,%Inh,SLK,14%
same,%Inh,SNARK,9%
same,%Inh,SNRK,33%
same,%Inh,SRC,18%
same,%Inh,SRMS,0%
same,%Inh,SRPK1,17%
same,%Inh,SRPK2,22%
same,%Inh,SRPK3,0%
CCCc1ccc(S(=O)(=O)NC2CCN(c3ccnc(Nc4ccc(F)cc4)n3)C2)cc1 (stereo not drawn) [GSK1379715],%Inh,[1],20%
same,%Inh,[2],13%
same,%Inh,[3],0%
same,%Inh,[4],0%
same,%Inh,[5],0%
same,%Inh,S6K1,0%
same,%Inh,SBK1,5%
same,%Inh,SGK2,0%
same,%Inh,SGK3,0%
same,%Inh,SGK,0%
same,%Inh,SIK2,0%
same,%Inh,SIK,0%
same,%Inh,SLK,0%
same,%Inh,SNARK,0%
same,%Inh,SNRK,0%
same,%Inh,SRC,48%
same,%Inh,SRMS,0%
same,%Inh,SRPK1,0%
same,%Inh,SRPK2,17%
same,%Inh,SRPK3,6%
O=C(Nc1n[nH]c2cc(-c3cccc(F)c3F)ccc12)C1CC1 [SB-733894],%Inh,[1],0%
same,%Inh,[2],52%
same,%Inh,[3],0%
same,%Inh,[4],0%
same,%Inh,[5],0%
same,%Inh,S6K1,22%
same,%Inh,SBK1,11%
same,%Inh,SGK2,29%
same,%Inh,SGK3,12%
same,%Inh,SGK,32%
same,%Inh,SIK2,0%
same,%Inh,SIK,0%
same,%Inh,SLK,0%
same,%Inh,SNARK,1%
same,%Inh,SNRK,3%
same,%Inh,SRC,0%
same,%Inh,SRMS,3%
same,%Inh,SRPK1,44%
same,%Inh,SRPK2,22%
same,%Inh,SRPK3,5%
O=S(=O)(c1ccc(-c2ccnc3[nH]ccc23)cc1)N1CCCC1 [GSK846226],%Inh,[1],0%
same,%Inh,[2],0%
same,%Inh,[3],38%
same,%Inh,[4],0%
same,%Inh,[5],35%
same,%Inh,S6K1,5%
same,%Inh,SBK1,4%
same,%Inh,SGK2,0%
same,%Inh,SGK3,0%
same,%Inh,SGK,0%
same,%Inh,SIK2,0%
same,%Inh,SIK,0%
same,%Inh,SLK,0%
same,%Inh,SNARK,16%
same,%Inh,SNRK,0%
same,%Inh,SRC,0%
same,%Inh,SRMS,0%
same,%Inh,SRPK1,60%
same,%Inh,SRPK2,0%
same,%Inh,SRPK3,3%
Cc1cccc(-c2nc(C)cc(Nc3ccncc3)n2)n1 [GSK257997],%Inh,[1],22%
same,%Inh,[2],0%
same,%Inh,[3],0%
same,%Inh,[4],0%
same,%Inh,[5],0%
same,%Inh,S6K1,1%
same,%Inh,SBK1,4%
same,%Inh,SGK2,0%
same,%Inh,SGK3,6%
same,%Inh,SGK,0%
same,%Inh,SIK2,0%
same,%Inh,SIK,0%
same,%Inh,SLK,42%
same,%Inh,SNARK,4%
same,%Inh,SNRK,0%
same,%Inh,SRC,0%
same,%Inh,SRMS,0%
same,%Inh,SRPK1,35%
same,%Inh,SRPK2,0%
same,%Inh,SRPK3,11%
CN(C)CCN(C)C(=O)c1cc(-c2ccncc2)c(-c2ccc(Cl)c(O)c2)o1.Cl.Cl [SB-710397],%Inh,[1],29%
same,%Inh,[2],8%
same,%Inh,[3],0%
same,%Inh,[4],0%
same,%Inh,[5],76%
same,%Inh,S6K1,15%
same,%Inh,SBK1,23%
same,%Inh,SGK2,9%
same,%Inh,SGK3,0%
same,%Inh,SGK,0%
same,%Inh,SIK2,0%
same,%Inh,SIK,0%
same,%Inh,SLK,91.7%
same,%Inh,SNARK,0%
same,%Inh,SNRK,0%
same,%Inh,SRC,11%
same,%Inh,SRMS,0%
same,%Inh,SRPK1,0%
same,%Inh,SRPK2,18%
same,%Inh,SRPK3,0%
Cc1ccc(NC(=O)Nc2cc(C(C)(C)C)nn2-c2ccccc2)cc1 [GSK1014915],%Inh,[1],0%
same,%Inh,[2],18%
same,%Inh,[3],11%
same,%Inh,[4],0%
same,%Inh,[5],44%
same,%Inh,S6K1,10%
same,%Inh,SBK1,7%
same,%Inh,SGK2,8%
same,%Inh,SGK3,0%
same,%Inh,SGK,0%
same,%Inh,SIK2,4%
same,%Inh,SIK,0%
same,%Inh,SLK,44%
same,%Inh,SNARK,0%
same,%Inh,SNRK,0%
same,%Inh,SRC,2%
same,%Inh,SRMS,0%
same,%Inh,SRPK1,21%
same,%Inh,SRPK2,0%
same,%Inh,SRPK3,2%
COc1ccc(Nc2nccc(NCCNC(=O)Nc3ccccc3F)n2)cc1 [GSK1379901],%Inh,[1],27%
same,%Inh,[2],19%
same,%Inh,[3],2%
same,%Inh,[4],0%
same,%Inh,[5],23%
same,%Inh,S6K1,3%
same,%Inh,SBK1,6%
same,%Inh,SGK2,0%
same,%Inh,SGK3,16%
same,%Inh,SGK,0%
same,%Inh,SIK2,2%
same,%Inh,SIK,0%
same,%Inh,SLK,11%
same,%Inh,SNARK,0%
same,%Inh,SNRK,0%
same,%Inh,SRC,0%
same,%Inh,SRMS,0%
same,%Inh,SRPK1,0%
same,%Inh,SRPK2,0%
same,%Inh,SRPK3,0%
COc1ccccc1CNC(=O)c1cc(C(=O)c2ccccc2C)c[nH]1 [GSK364507],%Inh,[1],0%
same,%Inh,[2],4%
same,%Inh,[3],0%
same,%Inh,[4],0%
same,%Inh,[5],0%
same,%Inh,S6K1,11%
same,%Inh,SBK1,16%
same,%Inh,SGK2,1%
same,%Inh,SGK3,0%
same,%Inh,SGK,0%
same,%Inh,SIK2,0%
same,%Inh,SIK,14%
same,%Inh,SLK,5%
same,%Inh,SNARK,0%
same,%Inh,SNRK,0%
same,%Inh,SRC,0%
same,%Inh,SRMS,0%
same,%Inh,SRPK1,26%
same,%Inh,SRPK2,0%
same,%Inh,SRPK3,0%
Cn1cncc1-c1ccc2ncnc(Nc3ccc(OCc4ccccc4)cc3)c2c1 [GW320571],%Inh,[1],20%
same,%Inh,[2],23%
same,%Inh,[3],0%
same,%Inh,[4],19%
same,%Inh,[5],0%
same,%Inh,S6K1,2%
same,%Inh,SBK1,28%
same,%Inh,SGK2,0%
same,%Inh,SGK3,0%
same,%Inh,SGK,0%
same,%Inh,SIK2,13%
same,%Inh,SIK,6%
same,%Inh,SLK,19%
same,%Inh,SNARK,0%
same,%Inh,SNRK,86%
same,%Inh,SRC,2%
same,%Inh,SRMS,0%
same,%Inh,SRPK1,0%
same,%Inh,SRPK2,0%
same,%Inh,SRPK3,25%
Cc1ccc(-c2cc(-c3c[nH]nc3-c3ccccn3)ccn2)cc1 [GW684088],%Inh,[1],30%
same,%Inh,[2],0%
same,%Inh,[3],25%
same,%Inh,[4],0%
same,%Inh,[5],62%
same,%Inh,S6K1,5%
same,%Inh,SBK1,4%
same,%Inh,SGK2,0%
same,%Inh,SGK3,4%
same,%Inh,SGK,0%
same,%Inh,SIK2,0%
same,%Inh,SIK,0%
same,%Inh,SLK,0%
same,%Inh,SNARK,0%
same,%Inh,SNRK,0%
same,%Inh,SRC,0%
same,%Inh,SRMS,9%
same,%Inh,SRPK1,13%
same,%Inh,SRPK2,52%
same,%Inh,SRPK3,0%
Cc1ccccc1-n1cnc2c(N)ncnc21 [SKF-97510],%Inh,[1],0%
same,%Inh,[2],0%
same,%Inh,[3],8%
same,%Inh,[4],0%
same,%Inh,[5],18%
same,%Inh,S6K1,0%
same,%Inh,SBK1,0%
same,%Inh,SGK2,0%
same,%Inh,SGK3,0%
same,%Inh,SGK,0%
same,%Inh,SIK2,0%
same,%Inh,SIK,0%
same,%Inh,SLK,100%
same,%Inh,SNARK,0%
same,%Inh,SNRK,0%
same,%Inh,SRC,13%
same,%Inh,SRMS,0%
same,%Inh,SRPK1,0%
same,%Inh,SRPK2,0%
same,%Inh,SRPK3,0%
Cc1cccc(-c2nc(Nc3ccc4[nH]ncc4c3)c3ccccc3n2)n1 [GW857175],%Inh,[1],23%
same,%Inh,[2],14%
same,%Inh,[3],1%
same,%Inh,[4],35%
same,%Inh,[5],15%
same,%Inh,S6K1,26%
same,%Inh,SBK1,5%
same,%Inh,SGK2,6%
same,%Inh,SGK3,9%
same,%Inh,SGK,25%
same,%Inh,SIK2,0%
same,%Inh,SIK,0%
same,%Inh,SLK,16%
same,%Inh,SNARK,15%
same,%Inh,SNRK,10%
same,%Inh,SRC,28%
same,%Inh,SRMS,25%
same,%Inh,SRPK1,16%
same,%Inh,SRPK2,0%
same,%Inh,SRPK3,28%
